Results reported in article PMC4552634, “A New Set of Chemical Starting Points with Plasmodium falciparum Transmission-Blocking Potential for Antimalarial Drug Discovery” (PLoS ONE, 2015).
The whole screen tested about 13,000 compounds, of which about 3,200 (25%) showed an effect of 50% or more. Some of the results follow.

system: P. falciparum stage V gametocytes; design: BacTiter-Glo ATP luminescence viability of purified stage V gametocytes in 384-well plates, per cent inhibition versus DMSO; conditions: 48 h, 5 µM; inhibitor

SMILES | % Inhibition
CC(C)c1ccc2oc(-c3ccc(NC(=O)c4ccc([N+](=O)[O-])o4)cc3)nc2c1 [TCMDC-124010] | 79.92%
COCCNCc1ccc(-c2ccc3c(Nc4ccc(F)cc4Cl)ccnc3c2)o1 [TCMDC-138448] | 12.72%
CCCCCCN1CCC(NCc2ccc(C)cc2)CC1 [TCMDC-141667] | -37.31%
O=C(CCOc1ccccc1)NCC1CCCO1 (stereo not drawn) [TCMDC-123513] | 13.36%
COc1ccc(-c2ccc3c(-c4cccc(S(C)(=O)=O)c4)cnc(N)c3c2)cc1 [TCMDC-134494] | 3.475%
CCn1c(-c2nonc2N)nc2c(-c3ccccc3)ncc(OCCCCNCCc3ncc[nH]3)c21 [TCMDC-136000] | 104.7%
COc1ccc(Cn2c(Nc3cccc(C(F)(F)F)c3)nc3ccc(C(=O)NCCN4CCCC4)cc32)cc1Cl [TCMDC-138531] | -30.77%
CCc1c(C)c(C#N)c2nc3ccccc3n2c1NCc1ccco1 [TCMDC-124079] | 78.38%
COc1cccc(C(=O)Nc2nc3c(s2)CCN(Cc2ccccc2N2CCNCC2)CC3)c1.O=C(O)C(F)(F)F [TCMDC-134190] | 63.98%
O=c1cc(NCCCNCc2ccc(Cl)c(Cl)c2)[nH]c2cc(F)cc(F)c12 [TCMDC-139408] | -8.545%
CC(CN(C)C)C(=O)Nc1cccc(-c2ccc(-c3nc4ccccc4[nH]3)cc2)c1 (centres unmarked) [TCMDC-137107] | -47.86%
Nc1c(Cl)cc(C(O)CNCCCCCCOCCc2ccc(CO)s2)cc1Cl (centres unmarked) [TCMDC-132092] | 55.37%
Cc1cccc2sc(N(CCCn3ccnc3)C(=O)C=Cc3cccs3)nc12 [TCMDC-124929] | 30.83%
NC1CCN(Cc2cccc(-c3csc(-c4nc5ccccc5[nH]4)c3)c2)C1 (stereo not drawn) [TCMDC-133876] | 10.66%
Cc1[nH]c(C)c(-c2ccc(Oc3ccc(Cl)c(Cl)c3)cc2)c(=O)c1Br [TCMDC-137397] | 72.37%
O=C(Nc1ccccc1)OCCOc1ccc(CC2SC(=O)NC2=O)cc1 (centres unmarked) [TCMDC-131642] | 13.3%
COc1ccc2nccc([C@@H](O)CN3CCC(NCc4cc5ccc(C#N)cc5[nH]4)CC3)c2c1 [TCMDC-140696] | 8.806%
COc1ccc(C(=O)Nc2ccc(-c3nc4ccc(C)cc4[nH]3)cc2)cc1OC [TCMDC-124358] | 77.27%
CN1CCc2cc(I)c(O)cc2C1Cc1ccccc1Cl (centres unmarked) [TCMDC-137321] | -44.87%
Cc1[nH]c(C)c(-c2ccc(Oc3ccc(Cl)cc3)cc2)c(=O)c1C [TCMDC-137378] | 85.12%
O=C(Nc1ccc(-c2nc3ccccc3[nH]2)cc1)C1CCN(Cc2ccc(F)cc2)CC1 [TCMDC-124680] | 4.478%
Nc1cccc(CNCc2cccc(-c3ccc(-c4nc5ccccc5[nH]4)s3)c2)c1.O=C(O)C(F)(F)F [TCMDC-132926] | -42.76%
O=C(NC1CCCCN(Cc2ccccc2O)C1)c1cccc(Cl)c1 (centres unmarked) [TCMDC-141745] | 70.72%

SMILES | % Inhibition
O=C(Nc1ccccc1O)C1CCN(c2ncnc3cc(-c4ccc(F)cc4)sc23)CC1 [TCMDC-124822] | -65.25%
CCCCn1c(SC(C)C)nc2c(c1=O)C1(CCCCC1)Cc1ccccc1-2 [TCMDC-123893] | -5.467%
O=C(Nc1ccc(OC(F)(F)F)cc1)NC1CCN(c2ccnc3ccccc23)C1 (centres unmarked) [TCMDC-133583] | -30.46%
COc1ccc(C=CC(=O)Nc2ccc(N3CCCC3)cc2)cc1 [TCMDC-125750] | -68.82%
CN(C)CCC=C1c2ccccc2Sc2c(O)cc(Cl)cc21 [TCMDC-123466] | -77.93%
CC(C)(C)c1ccc(CN(C[C@@H](O)CNS(=O)(=O)c2cc(Cl)cc(Cl)c2)C(C)(C)C)cc1 [TCMDC-135386] | -63.29%
COc1ccc2ncc(F)c([C@H](O)CN3CCC(NCc4ccc5c(c4)NC(=O)CO5)CC3)c2c1 [TCMDC-135829] | -7.754%
CCOc1cc(C)ccc1N(C1CCN(CCCCNC(=O)c2ccc(-c3ccc(C(F)(F)F)cc3)cc2)CC1)S(=O)(=O)c1ccccc1 [TCMDC-138637] | 32.99%
Cc1ccc(Nc2ccnc(Nc3ccc4c(c3)CS(=O)(=O)C4)n2)cc1O [TCMDC-138484] | -40.59%
CCCCCCCN(Cc1ccc(OC(C)(C)C(=O)OCC)cc1)C(=O)Nc1ccccc1OCC [TCMDC-137534] | 46.34%
Cc1ccc(Nc2nc(C)cc(N3CCN(CCc4ccccc4)CC3)n2)cc1 [TCMDC-134023] | -10.5%
COc1ccc(CCNCCCCCNCCc2ccc(Cl)cc2)cc1OC [TCMDC-131269] | 103.7%
O=C(Nc1cccc(-c2ccc(-c3nc4ccc(C(F)(F)F)cc4[nH]3)cc2)c1)Nc1ccc(F)c(F)c1F [TCMDC-133224] | -27.79%
O=C(Nc1ccc(OC2CCN(Cc3ccc(F)cc3)C2)c(Cl)c1)c1ccsc1 (centres unmarked) [TCMDC-133756] | -6.821%
COc1ccc(S(=O)(=O)N2CCOCC2)cc1NC(=O)c1cc2ccccc2o1 [TCMDC-124328] | -2.829%
CC(=O)Nc1ccc(OCCCCN(Cc2ccccc2C(F)(F)F)c2ccc(C#N)c(C(F)(F)F)c2)cc1 [TCMDC-132800] | 12.39%
CC1CCCN1Cc1cccc(-c2ccc(C(=O)NCCOc3ccccc3)s2)c1 (centres unmarked) [TCMDC-133066] | -6.821%
CCN(CC1CCN(CC2(O)CCOCC2)CC1)c1cc(C)nc(Nc2ccc(Cl)cc2)n1 [TCMDC-133808] | 30.17%
CCn1c(-c2ccccc2)cc2nnc3ccccc3c21 [TCMDC-138220] | 3.318%
CCOc1cc(CC)ccc1C1CCN(CCCCNC(=O)c2ccc(NC(=O)c3ccc(Cl)cc3)cc2)CC1 [TCMDC-138317] | 61.4%
COc1ccc(C(=O)N2CCN(c3ccc([N+](=O)[O-])c(NC4CC4)c3)CC2)cc1Br [TCMDC-123659] | 105.4%
CC(C)c1ccc(C(NC(=O)C2CCCCC2)c2ccc3cccnc3c2O)cc1 (stereo not drawn) [TCMDC-125560] | 15.44%
CCC(CC)n1c(C)cc2c3c(N)nc(N)nc3ccc21 [TCMDC-137283] | 15.6%

SMILES | % Inhibition
CN(C)CCN(C)Cc1ccc(-c2cccc(NC(=O)c3cccc(C#N)c3)c2)cc1 [TCMDC-132651] | -77.89%
CC(C)NCc1ccc(-c2ccc(-c3nc4cc(C(F)(F)F)ccc4[nH]3)s2)cc1.O=C(O)C(F)(F)F [TCMDC-132745] | -79.18%
Cc1cc(Nc2ncc(C#N)c(Nc3ccccc3C(N)=O)n2)ccc1N1CCN(C)CC1 [TCMDC-134115] | 104.7%
O=C(Nc1cccc(C(F)(F)F)c1)c1cccc(S(=O)(=O)NCC2CCN(CC3CCCCC3)CC2)c1 [TCMDC-133684] | -26.22%
Nc1ncc(Cc2cc(Cl)c(N)c3ncccc23)c(N)n1 [TCMDC-137889] | 44.6%
O=C(Cn1c(CCc2cccc(F)c2F)cc(=O)c2cccnc21)N(CCN1CCCC1)Cc1ccc(-c2ccc(C(F)(F)F)cc2)cc1 [TCMDC-141463] | 53.17%
Cc1cc(NN=Cc2ccccc2F)c2ccccc2n1 [TCMDC-123982] | -9.703%
CS(=O)(=O)CCNCc1cc(-c2cc3ncnc(Nc4ccc(OCc5cccc(F)c5)c(Cl)c4)c3s2)cs1 [TCMDC-138726] | -0.4482%
COc1ccc(Nc2ncc3c(-c4ccc(NC(=O)c5cccc(C(F)(F)F)c5)cc4)c[nH]c3n2)cc1OC [TCMDC-138863] | -42.22%
Cn1cc(C(=O)Nc2cccc(-c3cccc(-c4nc5ccc(F)cc5[nH]4)c3)c2)n(C)c1=O [TCMDC-137136] | -0.01557%
Nc1ncc(-c2cn[nH]c2)cc1-c1nc2ncc(Cl)cc2[nH]1 [TCMDC-133562] | -10.74%
COc1cc2sc(=NC(=O)c3cccc([N+](=O)[O-])c3)n(C)c2cc1OC [TCMDC-123526] | 16.54%
CCNC(=O)Nc1ccc(N(C)c2ccnc(Nc3ccc(CS(C)(=O)=O)cc3)n2)cc1 [TCMDC-138759] | -39.6%
COc1cc(C2Nc3ccc4ccccc4c3C3=C2C(=O)CC(C)(C)C3)ccc1Oc1ccc([N+](=O)[O-])cc1C#N (centres unmarked) [TCMDC-125717] | 30.01%
CCNc1cc(C(=O)N[C@@H](Cc2ccccc2)[C@H](O)CNC2CCC(C)(C)CC2)cc(N2CCCCS2(=O)=O)c1 [TCMDC-135108] | 43.04%
COc1ccc(-c2ccccc2OCCCNc2nc(NCCc3ccc(O)cc3)nc(N3CCNCC3)n2)cc1 [TCMDC-134136] | 51.13%
C[C@H](Cc1ccc(OCCCCCCOc2ccccc2)cc1)NC[C@H](O)c1cccc(Cl)c1 [TCMDC-131552] | 11.17%
Cc1cc2ncn(-c3nccc(NCc4cccnc4)n3)c2cc1C [TCMDC-135879] | 55.3%
O=C(/C=C/c1ccc(Cl)c(Cl)c1)NCCCCCN1CCC(CCNC(=O)/C=C/c2ccccc2F)CC1 [TCMDC-140006] | -17.66%
CCCCNC(=O)[C@@H](NC(=O)c1ccc(O)c(-c2ccc(Cl)c(Cl)c2)c1)C(C)C [TCMDC-140839] | 36.3%
NC(=O)c1cnc2cc(-c3ccncc3)cc(Nc3ccc(NC(=O)C4CCCCC4)cc3)c2c1 [TCMDC-135182] | -67.69%
O=C(Nc1cccc(-c2cccc(-c3nc4ccc(F)cc4[nH]3)c2)c1)c1csnn1 [TCMDC-136899] | 16.2%
